# Screening results as filed in PubChem BioAssay.
# TGFb SMAD3 inh – blocks TGF-b signaling. HepG2 CAGA-GFP TGF-b/SMAD3 reporter, GFP fluorescence, 18 h; TGF-beta stimulated, 500 pg/mL final. 410,000 compounds, 1.2% hits. Potency, µM (series often up to 46.1 µM), for inactives: at the top dose activity, negative = inhibition, hits mostly inhibitors; further: potency means the concentration at half of the fitted maximal effect; on the % scale 0 is the no-effect control and ±100 the full control effect; nearly all actives have a fitted effect of over 65% in size
#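 First, reporter cells (HEPG2 CAGA-GFP) rested 2 h at 37 degrees C. Next, compounds were pinned in and TGF-beta added to 500 pg/mL final. After 18 h, GFP was imaged per cell and summed per well.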
# TDP1 block – TDP1 (human) enzyme inhibition | Q9NUW8 | 350,000 compounds, 0.28% hits | recombinant TDP1, AlphaScreen DNA substrate cleavage | Potency, µM (highest dose often 130 µM), without a hit: at the highest dose activity change, negative = inhibition, actives largely listed as inhibitors; further: potency means the concentration at half of the fitted maximal effect; on the % scale 0 is the no-effect control and ±100 the full control effect; nearly all actives have a fitted effect of over 40% in size
# Target sequence (Q9NUW8 whole entry, looked up): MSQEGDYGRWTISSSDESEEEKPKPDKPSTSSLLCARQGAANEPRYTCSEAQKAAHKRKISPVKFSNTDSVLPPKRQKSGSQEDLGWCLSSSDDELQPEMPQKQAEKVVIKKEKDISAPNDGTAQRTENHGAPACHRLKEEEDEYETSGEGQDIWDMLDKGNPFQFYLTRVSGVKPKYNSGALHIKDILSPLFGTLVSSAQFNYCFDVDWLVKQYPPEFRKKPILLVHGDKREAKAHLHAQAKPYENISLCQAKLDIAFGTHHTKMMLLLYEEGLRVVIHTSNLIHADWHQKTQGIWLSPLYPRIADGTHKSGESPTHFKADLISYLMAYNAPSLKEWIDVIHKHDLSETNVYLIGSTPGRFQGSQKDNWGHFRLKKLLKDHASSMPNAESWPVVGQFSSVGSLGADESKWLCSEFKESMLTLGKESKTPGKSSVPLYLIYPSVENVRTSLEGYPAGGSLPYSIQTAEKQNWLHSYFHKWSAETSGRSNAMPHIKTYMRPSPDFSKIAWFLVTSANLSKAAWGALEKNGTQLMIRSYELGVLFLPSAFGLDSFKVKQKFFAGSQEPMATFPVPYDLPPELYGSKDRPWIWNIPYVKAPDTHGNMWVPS
#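 E. coli-derived human Tdp1, 1 nM final. Cpd preinc 15 min RT; substrate 15 nM final, 5 min RT; AS bead mix 10 ug/ml final, 10 min RT. Signal loss = tyrosine-FITC cleavage. No-enzyme wells = max signal.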
# IL1B secr inh – inflammasome signaling inhibition, IL-1 beta readout. THP-1 LPS/ATP IL-1B secretion, AlphaLISA, 16 h; active compounds read low. activity change, % at 57.5 µM. 360,000 compounds, 4.7% hits; in the data active means activity change below about -50%; inconclusive means mostly about -30% to -49%; further: on the % scale 0 is the no-effect control and ±100 the full control effect
#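 Secreted IL-1B measured by AlphaLISA bead assay after 16 h compound exposure of THP-1 cells; compounds (final up to 57.5 uM) added 1 h before LPS (250 ng/mL) and ATP (1.25 mM) stimulation; lower signal means less secretion.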
# TDP1 cell CPT – growth inhibition of DT40 Tdp1-/-;hTDP1 cells with camptothecin (screen for TDP1 inhibitors); 420,000 compounds, 12% hits; Potency, µM (series often up to 46.2 µM), for the others: at the highest dose activity change, negative = growth inhibition, usual class: inhibitors; chicken DT40 Tdp1-/-;hTDP1 cells + 20 nM CPT, ATP luminescence, 48 h; further: potency means the concentration at half of the fitted maximal effect; on the % scale 0 is the no-effect control and ±100 the full control effect; nearly all actives have a fitted effect of over 55% in size
#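 Chicken DT40 Tdp1-/- cells stably complemented with human TDP1 were seeded at 400 cells/well in medium containing 20 nM camptothecin, exposed to pin-transferred compounds, and grown at 37 °C for at least 48 hr. Viability was read as ATP luminescence.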
# TDP1 cell noCPT – qHTS for Inhibitors of human tyrosyl-DNA phosphodiesterase 1 (TDP1): qHTS in cells in absence of CPT; DT40 Tdp1-/- hTDP1 cells, no CPT, ATP luminescence, 48 h; Potency, µM (highest dose often 46.2 µM), without a hit: at the highest dose activity change, negative = growth inhibition, actives largely listed as inhibitors; 420,000 compounds, 15% hits; further: potency means the concentration at half of the fitted maximal effect; on the % scale 0 is the no-effect control and ±100 the full control effect; nearly all actives have a fitted effect of over 55% in size
#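 Growth kinetics read by CellTiter-Glo luminescence after ≥48 hr at 37 °C. Cells: DT40 Tdp1-/- stably carrying human TDP1, 400 per well, compound exposure in the absence of CPT (DMSO vehicle).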
# HepG2 viability – kills HepG2 cells in TGF-b inhibitor counter-screen; HepG2 CAGA-GFP viability, ATP luminescence, 18 h; Potency, µM (doses to about 46.1 µM), inactives show at the highest dose activity change, negative = cytotoxicity, actives largely listed as cytotoxic; 410,000 compounds, 0.76% hits; AID 588856; further: potency means the concentration at half of the fitted maximal effect
#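 CellTiter-Glo luminescence gave cytotoxicity after 18 hours at 37 degrees C. The cells were HepG2 CAGA-GFP in 1% FBS DMEM, stimulated with 500 pg/mL TGF-beta after compound addition. %Activity was normalised to no-cell wells (complete cell-killing) and DMSO (no toxicity), and curves were fitted and classified.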
# Active calls of the source: *; i = inactive; ? = inconclusive; . = not tested or not shown; ! = not active in a repeat. Sampled rows, rich in hits. Any-hit rate of the full collection: about 18%. Unless noted, the call rests on the fitted dose curve; in most records, active means well fitted curve in the direction sought with a large enough effect; inconclusive means small, poorly fitted or top-dose-only effect, or another doubt; inactive means no such curve, though single readings can be large; an effect the other way counts as inactive or inconclusive.
SMILES,TGFb SMAD3 inh,TDP1 block,IL1B secr inh,TDP1 cell CPT,TDP1 cell noCPT,HepG2 viability
Cc1cc2ccccc2n1-c1ccc(C(=O)N2CCC(C(=O)NCc3ccc(F)cc3)CC2)s1,?,3%,.,21µM*,16µM*,-25%
COc1ccc(CNC(=O)c2cnn(-c3ccc(C)cc3)c2-n2cccc2)cc1OC,?,4%,.,?,16µM*,-17%
Cc1c(CCOC(=O)C23CC4CC(CC(C4)C2)C3)sc[n+]1CC#N,?,3%,-102*,3.3µM*,5.2µM*,-167%
O=C1C=CC(=Nc2cccc3c2C(=O)c2ccccc2-3)O1,-4%,.,-93*,-82%,?,8%
Cc1nc(NCc2ccco2)c2oc3ccccc3c2n1,-12%,-5%,-5,?,10µM*,-15%
Cc1ccccc1CNc1ncnc2c1ncn2[C@@H]1O[C@H](CO)[C@@H](O)[C@H]1O,.,.,.,?,12µM*,.
O=C(NCc1ccco1)C1CCCN1C(=O)Nc1ccc(Cl)cc1 (configuration not stated),9%,0%,-10,?,16µM*,4%
CC(C)CNC(=O)NC(=O)COC(=O)c1ccccc1Sc1ccc(C(F)(F)F)cc1[N+](=O)[O-],?,8%,49,29µM*,?,-49%
Cc1cccc(-c2nc3ccccc3c(=O)n2NC(=S)N(C)C)c1,11%,5%,-2,9.2µM*,8.2µM*,14%
Cc1cccc(NC2CCCCC2NS(=O)(=O)c2ccccc2)c1 (configuration not stated),-6%,.,16,-27%,-23%,-14%
Cc1ccccc1CN(C)CC(=O)Nc1c(C)cccc1C(C)C,-29%,-5%,-86*,?,3.3µM*,-34%
CC(=O)NCCc1ccc(O)cc1,3%,.,15,-7%,-16%,-19%
CC(C)(C)c1cnnn1-c1ccc(NC(=O)c2ccc3c(c2)OCO3)cc1,-2%,-1%,-15,?,21µM*,-9%
CCOC(=O)c1c(S(=O)(=O)N2CCCC(C(=O)NCc3ccc(Cl)cc3)C2)c(C)n(C)c1C (configuration not stated),-12%,0%,.,13µM*,?,-12%
COc1cccc(Cn2c(Oc3cccc(C)c3)nc3c2c(=O)n(C)c(=O)n3C)c1,?,2%,-16,21µM*,23µM*,-33%
COc1ccc(CNC(=O)CCCc2cn(C)c3ccccc23)c(OC)c1,?,13%,.,?,?,-61%
O=C(CSc1ncnc2sccc12)N1CCCCC1,-2%,0%,-2,2%,-8%,-14%
O=C(NCCC1=CCCCC1)c1ccc2c(c1)N(Cc1ccc(F)cc1)C(=O)c1ccccc1S2(=O)=O,.,8%,.,21µM*,7.3µM*,-30%
COc1ccc(-c2nc3ccccc3o2)cc1NC(=O)c1ccc(OCC(C)C)cc1,-13%,6%,.,?,?,-92%
CO[C@H]1/C=C/O[C@@]2(C)Oc3c(C)c(O)c4c(O)c(c5c(c4c3C2=O)NC2(CCN(CC(C)C)CC2)N=5)=NC(=O)/C(C)=C\C=C\[C@H](C)[C@H](O)[C@@H](C)[C@@H](O)[C@@H](C)[C@H](OC(C)=O)[C@@H]1C,-5%,21%,-14,?,21µM*,-3%
CCOC(=O)C1CCCN(S(=O)(=O)c2ccc(S(N)(=O)=O)cc2)C1 (configuration not stated),-2%,0%,-12,-1%,?,-7%
CCCN(C)CCCOc1cc2nc(N3CCCN(C)CC3)nc(NC3CCN(C)CC3)c2cc1OC,14µM*,.,.,8.9µM*,13µM*,-1%
O=C(NCc1ccccc1CN1CCCC1)c1cc2ccccc2o1,-5%,1%,?,-18%,-1%,-27%
O=C(CSc1nnc(-c2cccc(S(=O)(=O)N3CCCC3)c2)n1-c1ccccc1)Nc1ccc(C(=O)O)cc1,-9%,79µM*,13,-22%,1%,-15%
COc1ccc(-c2sc3ccc(OC)cc3c2C#CCCO)cc1,-8%,.,0,?,?,-40%
SMILES,TGFb SMAD3 inh,TDP1 block,IL1B secr inh,TDP1 cell CPT,TDP1 cell noCPT,HepG2 viability
Cc1ccc(C(=O)Nc2ccc3nc(SCC(=O)N4CCc5ccccc54)sc3c2)cc1,-11%,2%,.,?,?,-14%
COc1ccc(C2CC(c3ccccc3)=NN2C(=O)COC(=O)/C=C/c2ccc(O)c(OC)c2)cc1 (configuration not stated),-12%,4%,-9,?,?,14%
CC(C)n1cc(CN2CCC(n3nccc3NC(=O)C3CCCC3)CC2)cn1,0%,0%,i,8%,7%,0%
O=C(Cc1ccc(NC2=NC3CS(=O)(=O)CC3S2)cc1)NCc1ccccc1Cl (configuration not stated),2%,.,-14,6%,9%,-5%
CSc1ccccc1NC(=O)CN(C)C(=O)c1ccc(-n2cccn2)cc1,5%,-1%,-7,?,?,-6%
Fc1cccc(CN(C2=NCCN2)c2c(Cl)cccc2Cl)c1,16%,.,-16,?,21µM*,-21%
Cc1cc(C)c2oc(-c3ccc(Cl)c(NC(=O)c4cccs4)c3)nc2c1,8%,2%,.,.,.,-10%
O=[N+]([O-])c1ccc(/C=C2\CCC(C3=CCCC3)=C2N2CCOCC2)cc1,?,-5%,?,?,16µM*,-39%
CN(C)c1ccc(/C=[N+]2\C(=O)CC(=O)NC2=O)cc1,1%,.,.,7%,1%,1%
COc1cc(NC(=O)Nc2cccc(-c3noc(C)n3)c2)cc(OC)c1OC,0%,7%,.,?,23µM*,-26%
COc1ccc2cc(Br)ccc2c1CC(=O)N1CCCC1,-14%,.,-14,-14%,?,-3%
COC(=O)C1=CO[C@@H](OC2OC(CO)C(O)C(O)C2O)[C@@H]2[C@@H](C)[C@@H](O)C[C@H]12 (some centres not stated),11%,.,-21,7%,-6%,1%
S=C(Nc1cccc(Cl)c1Cl)N1CCCC1,-7%,4%,-4,-16%,16%,-1%
CC(C)Oc1ccc(F)cc1-c1cc(C(=O)NCc2ccc(C(F)(F)F)cc2)[nH]n1,?,.,?,16µM*,?,-35%
C=CCCN(Cc1ccc(OC)cc1)S(=O)(=O)c1ccccc1Br,?,-13%,.,.,.,-28%
